In all, about 340,000 compounds went through this assay and about 930 (0.27%) were called active. For the sample, actives were picked, then their nearest neighbours and some compounds at random. Unmarked numbers belong to inactive results.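 The calls were made as follows: active = inhibition above the screen-wide average of all tested compounds plus 3 SD (cut at about 25% in these data); inactive = the rest.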
Target: Platelet-activating factor acetylhydrolase IB subunit alpha1 (Homo sapiens) (UniProt Q15102)
Experiment: inhibition of PAF acetylhydrolase 1B subunit 3 – biochemical, fluorescence polarization, human, primary screen (AID 492972);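 also: 0% = enzyme with DMSO only and 100% = wells lacking PAFAH1B3 protein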
Conditions: recombinant PAFAH1B3, FP-rhodamine probe, at 3.39 µM, active compounds read high

Sequence of Platelet-activating factor acetylhydrolase IB subunit alpha1 (Homo sapiens) (Q15102 whole entry, looked up): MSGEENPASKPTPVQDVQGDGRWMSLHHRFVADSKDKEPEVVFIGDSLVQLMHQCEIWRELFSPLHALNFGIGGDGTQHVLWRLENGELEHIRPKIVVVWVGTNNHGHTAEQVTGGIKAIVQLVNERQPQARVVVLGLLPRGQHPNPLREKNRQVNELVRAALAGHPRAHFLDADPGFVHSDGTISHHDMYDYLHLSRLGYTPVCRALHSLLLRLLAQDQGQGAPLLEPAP

Row | Compound | inhibition
1 | CC(C)CC[n+]1ccn(C2=C([O-])c3ccccc3C(=O)/C2=N\S(=O)(=O)c2ccccc2)c1 | 34.1% (active)
2 | COC(=O)CCSc1cc([N+](=O)[O-])cc2c1c(C1OCCS1)nn2-c1ccccc1 (stereo not given) | -0.28%
3 | O=P(c1ccc2c(c1)OCCO2)(N1CCOCC1)N1CCOCC1 | 6.13%
4 | CCC(C)C(NC(=O)C1CCC(=O)N1C(=O)OCc1ccccc1)C(=O)NC(C(=O)N1CCCC1C(N)=O)C(C)CC (stereo not given) | -7.74%
5 | O=C(O)c1ccc(OCC2CCCO2)cc1 (stereo not given) | 10.9%
6 | CCC(CO)Oc1cc(NC(=O)c2cccc(F)c2)c2ncn(C(C)C)c2c1 (stereo not given) | -2.61%
7 | CCOC(=O)Cc1ncccc1C(=O)Nc1ccc(OC(F)(F)F)cc1 | 4.95%
8 | C[n+]1cccc(C(=O)O)c1 | 4.85%
9 | CC(C)C(=O)Nc1oc(-c2ccccc2)cc1C#N | 1.75%
10 | O=C(OCC(=O)N1CCN(c2ccccc2)CC1)c1ccc([N+](=O)[O-])s1 | 53.8% (active)
11 | C/C=N/N(c1ccccc1)c1ccccc1 | 0.33%
12 | COc1cc(NC(=O)COC(=O)c2ccc([N+](=O)[O-])s2)cc(OC)c1OC | 23.3%
13 | C/C(=N\Nc1ccc(Cl)nn1)c1ccccc1O | 4.6%
14 | O=C(Cn1nc([N+](=O)[O-])nc1Br)NC1CCCCC1 | 11%
15 | CCOC(=O)CC(NC(=O)C1c2ccccc2Oc2ccccc21)c1ccc(C)cc1 (stereo not given) | 6.13%
16 | Clc1ccc(C=NC23CN4CN(CN(C4)C2)C3)cc1 | 0.87%
17 | CCOC(=O)c1c(C)[nH]c2c1-c1ccccc1C(=O)C2=O | 58.3% (active)
18 | CC(NCC(=O)Nc1ccccc1C(=O)NC1CC1)c1ccccc1Cl (stereo not given) | 3.15%
19 | CCCN(CCC)C(=O)C1c2ccccc2Oc2ccccc21 | 27.8% (active)
20 | N#Cc1ccc(S(=O)(=O)NCC(=O)OCC(=O)NCCc2ccccc2)cc1 | -8.29%

Row | Compound | inhibition
21 | COc1ccc(CN(Cc2ccco2)S(=O)(=O)c2ccc(S(=O)(=O)N3CCCC3)cc2)cc1 | 4.29%
22 | CCC(CO)Oc1cc(NC(=O)c2cccc3ccccc23)c2ncn(C(C)C)c2c1 (stereo not given) | -4.73%
23 | O=C(NN=C1CCC(=NNC(=O)c2cccnc2)CC1)c1cccnc1 | 8.42%
24 | COc1ccc(NC(=O)ON=C2c3ccccc3-c3ccccc32)cc1 | 31.6% (active)
25 | COCCNC(=S)Nc1cc(S(=O)(=O)N2CCOCC2)ccc1N1CCCCC1 | 7.35%
26 | CCNS(=O)(=O)c1ccc(CCC(=O)N2CCN(c3cc(Cl)ccc3C)CC2)cc1 | 8.42%
27 | CCOc1ccc(S(=O)(=O)n2ccnc2)c2ccccc12 | 4.28%
28 | CCOC(=O)c1ccn(-c2nc(-c3ccco3)cc(C(F)(F)F)n2)n1 | 1.73%
29 | COC(=O)C1=C[C@@H](C(=O)OC)[C@@H]2C3=C(C(=O)[C@]2(C)NC(=O)c2ccccc2)[C@H](C)n2c(=O)n(C)c(=O)n2[C@@H]3C1 | 4.02%
30 | Cc1ccc(NC(=O)COc2ccc(/C=N\NC(=O)c3cccnc3)cc2)cc1C | -9.46%
31 | CC(C)c1ccc(NC(=O)[C@@H](NC(=O)N2CC(=O)Nc3ccccc32)C(C)C)cc1 | 6.6%
32 | COc1ccc(N2CCN(C(=O)CN3C(=O)COc4ccccc43)CC2)cc1 | 3.49%
33 | O=C(O)c1ccc(Cn2cnc3c(=S)nc[nH]c32)cc1 | -3%
34 | N#CCC(=O)N/N=C/c1cn(Cc2ccc3ccccc3c2)c2ccccc12 | -0.94%
35 | O=C1Nc2ccc([N+](=O)[O-])cc2C1=Nc1cccc(CO)c1 | 31.8% (active)
36 | O=C(NN=Cc1ccccc1O)NN=Cc1ccccc1O | 7.65%
37 | CC(=O)Nc1ccc(S(=O)(=O)N2CCC(C(=O)N[C@@H](Cc3ccccc3)C(=O)O)CC2)cc1 | -0.21%
38 | CCOC(=O)[C@H]1[C@H]2COc3ccc(Br)cc3[C@@H]2N2C(=O)CN(C)C(=O)[C@@]12C | 2.41%
39 | Cn1c(Cc2cccs2)nnc1SCC(=O)Nc1ccccc1 | 10.8%
40 | Cc1nc(CNS(=O)(=O)c2ccc(Oc3ccccc3)cc2)cs1 | 13.7%

Row | Compound | inhibition
41 | CN1/C(=c2/s/c(=C3/C(=O)N(c4ccccc4)NC3=Nc3ccccc3)n(C)c2=O)C(C)(C)c2ccccc21 | 6.84%
42 | CN(C1CCS(=O)(=O)C1)S(=O)(=O)c1ccc2ccccc2c1 (stereo not given) | 3.01%
43 | CC(=O)OC1CCC2(C)C(=CCC3C4CC(=O)N(O)C(=O)C4(C)CCC32)C1 (stereo not given) | 1.29%
44 | COc1ccc([N+](=O)[O-])cc1NCC(=O)c1ccc(C)cc1 | 8.91%
45 | CCOC(=O)c1[nH]c2ccccc2c1N=C(C)N(CC)CC | 9.46%
46 | OC(c1ccccc1)C(CN1CCOCC1)c1ccccc1 (stereo not given) | 0.69%
47 | COc1nc(Oc2ccc(=O)n(C)n2)nc(N(C)C)n1 | 4.35%
48 | COc1ccccc1C(=O)N(Cc1ccc(C)o1)C1CCS(=O)(=O)C1 (stereo not given) | 4.66%
49 | CCC(C)NC(=O)CN(C1CCCCC1)S(C)(=O)=O (stereo not given) | -2.01%
50 | O=C(Nc1nc(-c2ccco2)c(-c2ccco2)s1)c1ccco1 | 15.7%
51 | CC(C)n1cnc2c(NCc3ccccc3)cc(OCC3CCN(C)CC3)cc21 | 49.8% (active)
52 | CCCS(=O)(=O)N1CCCC(C(=O)NCCN2CCCCC2C)C1 (stereo not given) | -3.97%
53 | COC(=O)CNC(=O)C(CCSC)NC(C)=O (stereo not given) | -4.04%
54 | CC1CCN(CCCn2c(SCC(=O)NC3CCCC3)nc3ccccc3c2=O)CC1 | 6.29%
55 | O=C(COc1ccc(S(=O)(=O)NCc2ccccc2)cc1)N1CCOCC1 | -1.1%
56 | CCCc1ccc(OCC(O)CN2CCN(C(=O)OCC)CC2)cc1 (stereo not given) | -2.88%
57 | O=C(Oc1cccc(N2C(=O)C3C4c5ccccc5C(c5ccccc54)C3C2=O)c1)c1ccco1 (stereo not given) | 12.6%
58 | COc1ccc(-c2cc3n(n2)CCc2nc4ccccc4n2-3)cc1 | 1.18%
59 | COc1ccc(C(C)=O)cc1COC(=O)Cn1cnc2ccccc2c1=O | 6.33%
60 | Cc1c(-c2ccccc2)n[nH]c1C(=O)N=Nc1c(O)[nH]c2ccccc12 | -61.7%
